# Data taken from PubChem BioAssay (NCI).
# This is part of a sample that, as a whole, favours compounds with a hit. Of some 79,000 tested, about 15% had one in any assay. A number with no mark means an inactive call. Active and inactive are the calls of the source. Cut-off read from the data, not from the text of the source: active = growth inhibition above about 70%; inactive = the rest.
# Key:
# [1] = NCI Yeast Anticancer Drug Screen. Data for the rad50 strain (AID 155);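 note: 0% = growth of vehicle-only cultures of the same strain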; details: S. cerevisiae rad50 strain growth inhibition, stronger effect = higher value
# Procedure, shortened: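 Genetically altered yeast (DNA repair pathway); compound treatment; growth inhibition vs vehicle ctrl.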
# [2] = NCI Yeast Anticancer Drug Screen. Data for the mec2-1 strain (AID 157); details: S. cerevisiae mec2-1 strain, stronger effect = higher value
# Procedure, shortened: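 Compounds were applied to mec2-1 yeast cells. Their growth was then compared with that of vehicle-treated cultures to give growth inhibition.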
# [3] = NCI Yeast Anticancer Drug Screen. Data for the sgs1 mgt1 strain (AID 161);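 note: 0% = growth of cultures given vehicle only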; details: S. cerevisiae sgs1 mgt1 strain, stronger effect = higher value
# Procedure, shortened: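 Yeast cells carrying a defined DNA-repair defect were exposed to test compounds. Growth inhibition was measured relative to vehicle-treated controls.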
# [4] = NCI Yeast Anticancer Drug Screen. Data for the cln2 rad14 strain (AID 165);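 note: 0% = growth equal to vehicle treated cultures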; details: S. cerevisiae cln2 rad14 strain, stronger effect = higher value
# Procedure, shortened: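 Strain: cln2 rad14 yeast, altered in cell cycle control and DNA damage repair. Read-out: growth inhibition vs vehicle.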
# [5] = NCI Yeast Anticancer Drug Screen. Data for the bub3 strain (AID 167); details: S. cerevisiae bub3 mutant strain, stronger effect = higher value
# Procedure, shortened: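 Yeast carrying a defined mutation is treated with each compound, and growth is compared with that of vehicle-exposed cells to give inhibition.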
# [6] = NCI Yeast Anticancer Drug Screen. Data for the mlh1 rad18 strain (AID 175); details: S. cerevisiae mlh1 rad18 strain growth inhibition, stronger effect = higher value
# Procedure, shortened: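 A repair-deficient yeast strain is exposed to test compound, and growth is scored relative to vehicle-treated controls.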
# [7] = at 5.0 µM (retest, dose inferred, filed as 0.5)
# [8] = at 50.0 µM (retest, dose inferred, filed as 5.0)
Structure (SMILES),"growth inhibition [1, 7]","growth inhibition [1, 8]",growth inhibition ([1]; at 50.0 µM),"growth inhibition [2, 7]","growth inhibition [2, 8]",growth inhibition ([2]; at 50.0 µM),"growth inhibition [3, 7]","growth inhibition [3, 8]",growth inhibition ([3]; at 50.0 µM),"growth inhibition [4, 7]","growth inhibition [4, 8]",growth inhibition ([4]; at 50.0 µM),"growth inhibition [5, 7]","growth inhibition [5, 8]",growth inhibition ([5]; at 50.0 µM),"growth inhibition [6, 7]","growth inhibition [6, 8]",growth inhibition ([6]; at 50.0 µM)
CC(=O)Oc1cc(OC(C)=O)c2cc(Br)ccc2c1OC(C)=O,-5%,63%,87.5% (active),3%,47%,72.8% (active),-19%,67%,62.8%,0%,37%,70.2% (active),0%,65%,94.1% (active),5%,69%,90.7% (active)
COc1cc(C=Nc2ccc(Cl)cc2)ccc1OC(=O)c1ccccc1,6%,-8%,18%,-6%,-5%,-37%,-2%,-1%,-3.8%,26%,21%,7.55%,27%,30%,-6.5%,3%,-18%,11.1%
CC(CN(C)C)C(=O)c1cn(C)c2ccccc12 (configuration not stated),1%,3%,9%,5%,2%,16.8%,-2%,3%,30.3%,3%,4%,12.6%,-2%,-4%,-9.05%,-2%,1%,70.2% (active)
Cc1ccc(NC(=O)CCC(=O)CC(=O)C(C)(C)C)cc1C,16%,7%,1.1%,2%,-2%,-14.3%,13%,3%,-13.8%,-5%,4%,34.8%,-6%,3%,-7.9%,-2%,-4%,-15.7%
C/C(=N\NC(=O)c1ccc([N+](=O)[O-])cc1)c1ccccc1,8%,-5%,-2.65%,-19%,-1%,-5.45%,6%,-6%,10.3%,2%,11%,-7.95%,9%,14%,38.8%,15%,26%,-7.2%
CCCCCCOC(=O)COc1ccccc1,4%,2%,23.6%,0%,-1%,-0.8%,-1%,3%,20.6%,5%,1%,40.8%,24%,45%,15.8%,-1%,0%,33.7%
C/C=C/C/S(=N\S(=O)(=O)c1ccc(C)cc1)c1ccccc1 (configuration not stated),4%,93% (active),96.7% (active),4%,88% (active),95.5% (active),11%,97% (active),81.5% (active),1%,73% (active),40.9%,-7%,97% (active),94.7% (active),5%,95% (active),93.3% (active)
C=C1C(O)C2(O)OCC34C(CC5C(C)=CC(=O)C(O)C5(C)C23)OC(=O)C(OC(=O)C/C=C/CCCCCCCC)C14 (configuration not stated),85% (active),98% (active),92.2% (active),87% (active),99% (active),93% (active),75% (active),99% (active),92.8% (active),87% (active),99% (active),92% (active),84% (active),99% (active),91.5% (active),93% (active),99% (active),90.7% (active)
O=C(Cc1ccccc1)NNc1nc(NNC(=O)c2ccncc2)nc(Nc2ccccc2)n1,11%,18%,26%,-9%,11%,10.4%,12%,11%,33.3%,-10%,21%,-2.6%,-10%,19%,36.6%,13%,25%,51.1%
O=C1CCC(Cc2ccc(I)cc2)C(=O)N1 (configuration not stated),-5%,3%,-2.9%,1%,6%,-12.7%,-11%,68%,66.3%,-5%,7%,-63.8%,-6%,-5%,-54.2%,-6%,1%,-4.6%
COc1ccc2c(c1)CC[C@@H]1[C@@H]2CC[C@]2(C)/C(=N/OCCN3CCCC3)CC[C@@H]12,95% (active),99% (active),89.5% (active),38%,99% (active),91.8% (active),24%,96% (active),92.1% (active),46%,98% (active),89.7% (active),49%,97% (active),91.1% (active),39%,99% (active),91.1% (active)
CCC1CCCN1CCOC(=O)C(c1ccccc1)C1C=CCC1 (configuration not stated),31%,51%,52.9%,23%,58%,33.9%,40%,74% (active),72% (active),32%,62%,62.4%,40%,60%,48.6%,60%,79% (active),63%
CCNc1cc(SC)nc(N)n1,1%,-4%,1.2%,-1%,2%,37.1%,-1%,-3%,-7.6%,-8%,3%,-3.6%,-2%,-1%,-23.2%,1%,-4%,-22.4%
N#CC(C#N)=c1c2nsnc2c(=C(C#N)C#N)c2nsnc12,71% (active),88% (active),-9.1%,19%,82% (active),-1.6%,52%,90% (active),-9.75%,55%,83% (active),-47.7%,60%,91% (active),-14.2%,36%,87% (active),7.45%
COc1ccc(/C=C/c2cc(OC)c(OC)c(OC)c2)cc1O[Si](C)(C)C(C)(C)C,1%,-9%,-2.65%,0%,-3%,-1.75%,-1%,-5%,13.6%,1%,-4%,53.2%,-1%,-7%,-37.5%,1%,-6%,-4.45%
O=C(c1ccccc1)N(C1CCCCC1)C1CCCCC1,7%,97% (active),98.1% (active),1%,98% (active),98.5% (active),5%,97% (active),99% (active),-2%,95% (active),98.9% (active),-3%,93% (active),98% (active),5%,97% (active),98.3% (active)
NCc1cccc(O)c1O,27%,61%,73.7% (active),22%,41%,81.1% (active),14%,51%,41.5%,15%,46%,24.7%,20%,72% (active),53.6%,28%,44%,24.9%
Cc1cccc(Cl)c1NC(=O)/C=C/c1ccccc1,41%,44%,-22.1%,44%,44%,-6.05%,-1%,23%,1.1%,29%,6%,-1.6%,27%,39%,8.6%,35%,48%,-6.65%
COc1ccc2c(c1)C1(C)CCCC(C)(C(=O)O)C1C(Br)C2=O (configuration not stated),6%,91% (active),69.8%,20%,98% (active),46.6%,-12%,97% (active),84% (active),-8%,96% (active),37.4%,6%,96% (active),35.2%,21%,96% (active),72.2% (active)
